We go through seven compounds from PubChem BioAssay (Tox21).

Assay [1] can be described thus: Nuclear factor erythroid 2-related factor 2/antioxidant responsive element (Nrf2/ARE) small molecule agonists: qHTS cell viability counter screen in human keratinocytes (AID 1919968; active means well fitted curve in the direction sought with a large enough effect in the repeat runs; an effect the other way counts as inactive or inconclusive; further: nearly all actives have a fitted effect of over 55% in size; further: potency means the concentration at half of the fitted maximal effect). In short, it runs like this: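 Fluorescence read-out from CellTiter-Fluor after 1 h at 37 C. Wells held HaCaT-derived ARE-luciferase reporter cells (1,500/well) treated 23 h with DMSO-dissolved compounds. Run in the same wells as the luciferase agonist read.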
In general terms: qHTS replaces the single test concentration by a dilution series.

Assay [2] can be described thus: Nuclear factor erythroid 2-related factor 2/antioxidant responsive element (Nrf2/ARE) small molecule agonists: luciferase reporter gene qHTS assay in human keratinocytes (AID 1919969; further: nearly all actives have a fitted effect of over 35% in size; further: potency means the concentration at half of the fitted maximal effect). (In a reporter assay the amount or activity of a reporter protein is the signal.)
The target in assay [3] is Gonadotropin-releasing hormone receptor (Homo sapiens) (UniProt P30968). Kind of assay: Human gonadotropin-releasing hormone receptor (GnRHR) small molecule agonists, calcium flux assay in GnRHR-HEK293 cells (AID 1920063). Further: nearly all actives have a fitted effect of over 35% in size. An outline of the steps: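 Calcium-dye fluorescence, Ex/Em=480/540, recorded every 1 sec over 3 min after compound addition to GnRHR-HEK293 cells. Cells had been seeded 18 hours earlier and dye-loaded for 1 hour at 37 C. Fifteen concentrations, triplicates.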
In general terms: Calcium flux is commonly read through the fluorescence of an indicator in the cells.

Assay [4] addresses KiSS-1 receptor (Homo sapiens) (UniProt Q969F8). Kind of assay: Human kisspeptin (KISS1R) small molecule agonists, calcium flux assay in KISS1R-HEK293 cells (AID 1920064; active means well fitted curve in the direction sought with a large enough effect in the repeat runs; an effect the other way counts as inactive or inconclusive). An outline of the steps:
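Calcium flux read-out: kinetic fluorescence at Ex/Em=480/540, 1 s intervals over 3 min, after pin-tool compound addition to dye-loaded KISS1R-HEK293 cells. Fifteen concentrations, triplicates.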

A short description of assay [5]: p53 small molecule agonists, cell-based qHTS assay with rat liver microsomes (AID 1963578). In short, it runs like this: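 Each plate received p53RE-bla cells, then compound, then rat liver microsomes and NADPH (both 0.5 mg/mL final). Plates were held 16 h at 37 C, and beta-lactamase activity was detected with LiveBLAzer over 2 h.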
A short description of assay [6]: p53 small molecule agonists, cell-based qHTS assay with human liver microsomes: qHTS cell viability counter screen (AID 1963579). Further: nearly all actives have a fitted effect of over 45% in size. Further: potency means the concentration at half of the fitted maximal effect. In short, it runs like this: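 Tox21 library compounds, delivered from DMSO stocks, were tested on p53RE-bla cells together with 0.5 mg/mL human liver microsomes and 0.5 mg/mL NADPH (final) over 16 h at 37 C; CellTiter-Glo luminescence served as the cytotoxicity measure.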

A short description of assay [7]: p53 small molecule agonists, cell-based qHTS assay with rat liver microsomes: qHTS cell viability counter screen (AID 1963580). Further: nearly all actives have a fitted effect of over 45% in size. In short, it runs like this:
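Rat liver microsome (0.5 mg/mL final) and NADPH (0.5 mg/mL final) co-incubation with compounds for 16 h at 37 C on HCT-116 p53RE-bla cells; cytotoxicity taken from intracellular ATP luminescence.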

Assay [8] is described as follows: p53 small molecule agonists, cell-based qHTS assay: qHTS cell viability counter screen (AID 1963581). Further: nearly all actives have a fitted effect of over 45% in size. An outline of the steps: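 Cytotoxicity read-out: ATP-based luminescence (CellTiter-Glo, 30 min RT) measured in the same wells as the p53 reporter assay, HCT-116 p53RE-bla cells, 16 h compound exposure at 37 C.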
Assay [9] in a line: p53 small molecule agonists, cell-based qHTS assay (AID 1963582; active means well fitted activation curve with a large enough effect in the signal ratio in the repeat runs, not every such curve was filed as active; the % refers to the signal ratio). In short, it runs like this: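 Fluorescence intensity read-out of a beta-lactamase reporter under a p53 response element. Cells were exposed to DMSO-dissolved compounds for 16 h at 37 C, then developed with FRET substrate for 2 h at RT.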
Assay [10] has as its target 5-hydroxytryptamine receptor 2A (Homo sapiens) (UniProt P28223). The experiment in a line: 5-hydroxytryptamine receptor 2A (HTR2A) small molecule antagonists, cell-based qHTS assay (AID 1963586). Further: nearly all actives have a fitted effect of over 45% in size. Further: potency means the concentration at half of the fitted maximal effect. An outline of the steps: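 CHO cells stably expressing human HTR2A were plated for 18 h at 37 C, then loaded with calcium dye for 1 h. Compounds were preincubated 5 min at room temperature before DOI (4 nM solution) was added. Kinetic fluorescence was read for 3 min.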

Assay [11] has the same target. Kind of assay: 5-hydroxytryptamine receptor 2A (HTR2A) small molecule agonists, cell-based qHTS assay (AID 1963587). Further: nearly all actives have a fitted effect of over 30% in size. Further: potency means the concentration at half of the fitted maximal effect. In short, it runs like this:
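Kinetic calcium-flux fluorescence (2 min, 1 sec intervals) after compound addition in agonist mode. HTR2A-CHO cells were cultured 18 h, then dye-loaded 1 h at 37 C.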

The target of assay [12] is Muscarinic acetylcholine receptor M1 (Homo sapiens) (UniProt P11229). The experiment in a line: Cholinergic receptor muscarinic 1 (CHRM1) small molecule antagonists, cell-based qHTS assay (AID 1963588). Further: nearly all actives have a fitted effect of over 40% in size. Further: potency means the concentration at half of the fitted maximal effect. An outline of the steps: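 Compounds were tested at 15 concentrations in three independent runs. Dye-loaded CHRM1-CHO cells were exposed 5 min at room temperature before stimulation by acetylcholine added at 50nM. Intracellular calcium was read kinetically on FDSS for 3 min.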

Assay [13] shares this target. The experiment in a line: Cholinergic receptor muscarinic 1 (CHRM1) small molecule agonists, cell-based qHTS assay (AID 1963589). Further: nearly all actives have a fitted effect of over 35% in size. In short, it runs like this: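 Calcium flux read-out: kinetic fluorescence at 1 sec intervals after pin-tool compound addition to dye-loaded CHRM1-CHO cells (human M1). Agonist mode; 15 concentrations tested in triplicate independent runs.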

The nature of assay [14]: cAMP Responsive Elements (CRE) small molecule agonists, cell-based qHTS assay (AID 1963590). An outline of the steps:
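Beta-lactamase reporter readout: LiveBLAzer B/G FRET substrate, 2 h at room temperature, added after 3 h compound treatment of CRE-bla HEK 293T cells at 37 C/5% CO2.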

A short description of assay [15]: cAMP Responsive Elements (CRE) small molecule antagonists, cell-based qHTS assay (AID 1963591; active means well fitted inhibition curve with a large enough effect in the signal ratio in the repeat runs, not every such curve was filed as active; the % refers to the signal ratio). In short, it runs like this: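 HEK293T CRE-bla; 18 h preincubation; compound pin-transfer; NKH477 0.25 uM final, 3 h, 37 C; LiveBLAzer FRET substrate 2 h RT.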
Assay [16] has as its target Beta-2 adrenergic receptor (Homo sapiens) (UniProt P07550). Kind of assay: Adrenergic beta2 receptor (ADRB2) small molecule antagonists, cell-based qHTS assay (AID 1963592). Further: nearly all actives have a fitted effect of over 50% in size. Further: potency means the concentration at half of the fitted maximal effect. On activity change, negative = inhibition: series mostly up to about 92 µM. In short, it runs like this: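 Assay format: CHO-ADRB2 cells, 18-20hr seeding at 37C/5% CO2, then compound plus 1nM isoproterenol agonist mix for 0.5hr RT. Homogeneous time-resolved fluorescence cAMP detection after 1hr, expressed as 665/615 nm ratio.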

The target of assay [17] is D(2) dopamine receptor (Homo sapiens) (UniProt P14416). Kind of assay: Dopamine D2 receptor (DRD2) small molecule agonists, cell-based qHTS assay (AID 1963594). Further: nearly all actives have a fitted effect of over 35% in size. An outline of the steps:
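cAMP accumulation in DRD2-HEK293 cells measured by HTRF after 1 h detection; compounds added 10 min before NKH477 (200nM […]) forskolin-analogue stimulation, 30 min at room temperature, with Ro20-1724 present at 0.1 mM final.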

Assay [18] has the same target. The experiment in a line: Dopamine D2 receptor (DRD2) small molecule antagonists, cell-based qHTS assay (AID 1963595; active means well fitted inhibition curve with a large enough effect in the signal ratio in the repeat runs, with a control signal flat; the % refers to the signal ratio; further: potency means the concentration at half of the fitted maximal effect). In short, it runs like this:
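HEK293 cells stably expressing DRD2 were preincubated with 0.1 mM Ro20-1724, then with compound for 10 min at room temperature. Cells were stimulated with 200 nM NKH477 plus 12 nM quinpirole for 30 min, and cAMP was read by HTRF.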

Assay [19] deals with Beta-2 adrenergic receptor (Homo sapiens) (UniProt P07550). Kind of assay: Adrenergic beta2 receptor (ADRB2) small molecule agonists, cell-based qHTS assay (AID 1963593).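 Further: CHO cells stably overexpressing human ADRB2.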 In short, it runs like this: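 CHO cells stably over-expressing ADRB2 were plated overnight at 37C, then dosed with compounds plus a stimulation mix containing 100uM IBMX and 25uM Ro-20-1724 for 0.5hr at room temperature. cAMP was measured by HTRF competition, 1hr.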

Assay [20] in a line: G protein-coupled receptor (GPCR) small molecule agonists, calcium flux assay: HEK293 wild type cell line counter screen (AID 1920065). An outline of the steps:
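Agonist mode; 18 h seeding at 37 C, 1 h dye load at 37 C; compounds pinned from DMSO, ATP as positive control; kinetic fluorescence 480/540 nm, 3 min, 1 s reads; 15 concentrations, triplicate.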

Where “and” joins values, the source holds several entries; their conditions need not be identical. Equal entries are not always repeated. Results filed as inconclusive are left out. A structure can be active in one record and inactive in another. Calls of active or inactive are those of the source. Unless noted, the call rests on the fitted dose curve.
On the % scale 0 is the no-effect control and ±100 the full control effect.

Sequence of Beta-2 adrenergic receptor (Homo sapiens) (P07550 whole entry, looked up): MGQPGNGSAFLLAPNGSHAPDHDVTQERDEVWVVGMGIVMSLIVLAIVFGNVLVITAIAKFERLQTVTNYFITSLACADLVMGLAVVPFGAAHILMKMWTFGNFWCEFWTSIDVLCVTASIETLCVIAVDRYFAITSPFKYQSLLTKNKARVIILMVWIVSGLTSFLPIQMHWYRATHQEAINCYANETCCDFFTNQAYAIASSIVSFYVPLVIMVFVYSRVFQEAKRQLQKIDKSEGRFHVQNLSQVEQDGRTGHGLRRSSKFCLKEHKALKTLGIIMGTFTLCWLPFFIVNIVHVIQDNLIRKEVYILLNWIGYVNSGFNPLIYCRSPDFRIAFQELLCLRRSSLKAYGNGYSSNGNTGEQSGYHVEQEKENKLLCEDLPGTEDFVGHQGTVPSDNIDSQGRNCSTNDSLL
Sequence of D(2) dopamine receptor (Homo sapiens) (P14416 whole entry, looked up): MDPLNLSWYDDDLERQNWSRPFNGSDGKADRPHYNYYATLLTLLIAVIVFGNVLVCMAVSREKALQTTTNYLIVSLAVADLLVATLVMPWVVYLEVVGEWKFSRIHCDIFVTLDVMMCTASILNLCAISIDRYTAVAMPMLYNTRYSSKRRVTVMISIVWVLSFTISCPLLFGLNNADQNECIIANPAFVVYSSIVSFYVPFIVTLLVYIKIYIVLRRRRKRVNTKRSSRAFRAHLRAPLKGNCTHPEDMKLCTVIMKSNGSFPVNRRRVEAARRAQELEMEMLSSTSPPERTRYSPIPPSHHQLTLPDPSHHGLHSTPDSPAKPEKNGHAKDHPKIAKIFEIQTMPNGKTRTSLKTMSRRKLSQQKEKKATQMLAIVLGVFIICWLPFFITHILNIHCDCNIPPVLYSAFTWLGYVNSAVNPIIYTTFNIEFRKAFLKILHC
Sequence of 5-hydroxytryptamine receptor 2A (Homo sapiens) (P28223 whole entry, looked up): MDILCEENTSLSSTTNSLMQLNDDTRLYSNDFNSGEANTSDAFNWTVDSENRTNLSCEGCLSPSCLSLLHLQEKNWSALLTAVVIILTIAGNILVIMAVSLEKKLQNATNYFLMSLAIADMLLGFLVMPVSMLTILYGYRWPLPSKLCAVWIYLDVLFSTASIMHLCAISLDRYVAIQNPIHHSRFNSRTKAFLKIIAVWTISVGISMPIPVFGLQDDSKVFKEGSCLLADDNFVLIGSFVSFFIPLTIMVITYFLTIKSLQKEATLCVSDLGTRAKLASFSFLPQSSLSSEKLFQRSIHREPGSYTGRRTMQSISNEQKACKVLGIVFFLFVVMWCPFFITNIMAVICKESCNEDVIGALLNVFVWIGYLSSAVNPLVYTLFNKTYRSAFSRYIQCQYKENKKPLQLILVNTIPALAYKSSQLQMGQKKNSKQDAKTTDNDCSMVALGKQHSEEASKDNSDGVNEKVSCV
Sequence of Gonadotropin-releasing hormone receptor (Homo sapiens) (P30968 whole entry, looked up): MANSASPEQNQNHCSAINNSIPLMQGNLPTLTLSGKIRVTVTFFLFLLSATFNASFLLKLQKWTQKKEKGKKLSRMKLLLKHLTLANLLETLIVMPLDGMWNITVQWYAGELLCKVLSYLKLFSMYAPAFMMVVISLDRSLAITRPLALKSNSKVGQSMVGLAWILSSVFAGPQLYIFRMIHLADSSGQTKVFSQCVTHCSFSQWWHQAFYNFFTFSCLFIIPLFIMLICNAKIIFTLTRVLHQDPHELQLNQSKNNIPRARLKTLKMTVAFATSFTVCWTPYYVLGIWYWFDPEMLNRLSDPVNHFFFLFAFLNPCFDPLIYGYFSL
Sequence of Muscarinic acetylcholine receptor M1 (Homo sapiens) (P11229 whole entry, looked up): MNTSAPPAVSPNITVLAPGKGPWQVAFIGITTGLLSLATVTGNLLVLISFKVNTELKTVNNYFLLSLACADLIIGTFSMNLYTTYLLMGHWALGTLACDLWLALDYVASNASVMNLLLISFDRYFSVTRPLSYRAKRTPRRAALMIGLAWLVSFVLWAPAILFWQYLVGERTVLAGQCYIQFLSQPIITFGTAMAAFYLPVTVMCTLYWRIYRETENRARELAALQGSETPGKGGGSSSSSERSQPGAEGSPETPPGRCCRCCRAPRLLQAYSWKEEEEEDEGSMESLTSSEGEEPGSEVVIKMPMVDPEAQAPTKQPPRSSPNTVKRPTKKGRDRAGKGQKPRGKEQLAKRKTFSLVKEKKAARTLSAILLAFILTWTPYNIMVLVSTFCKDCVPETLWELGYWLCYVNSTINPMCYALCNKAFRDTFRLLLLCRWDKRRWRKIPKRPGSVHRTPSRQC
Sequence of KiSS-1 receptor (Homo sapiens) (Q969F8 whole entry, looked up): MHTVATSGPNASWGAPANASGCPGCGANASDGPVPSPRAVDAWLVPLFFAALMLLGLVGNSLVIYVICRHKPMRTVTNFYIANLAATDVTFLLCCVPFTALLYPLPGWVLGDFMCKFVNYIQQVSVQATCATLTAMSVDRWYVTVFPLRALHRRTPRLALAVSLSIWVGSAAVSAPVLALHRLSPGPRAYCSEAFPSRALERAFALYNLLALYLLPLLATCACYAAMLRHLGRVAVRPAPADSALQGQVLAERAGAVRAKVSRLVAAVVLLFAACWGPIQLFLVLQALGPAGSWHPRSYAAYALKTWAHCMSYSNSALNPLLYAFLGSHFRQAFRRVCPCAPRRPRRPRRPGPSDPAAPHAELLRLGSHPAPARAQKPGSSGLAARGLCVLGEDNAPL

`CC(C)N(C(=O)SCC(Cl)=C(Cl)Cl)C(C)C`: the Potency entry in [1], in assay [2], in [3], in [4], in assay [5] and in assay [6] was “inactive” in each case. The Potency entry in [7], in assay [8], in assay [9], in [10], in assay [11] and in assay [13] was “inactive” each time. Moreover, the Potency entry in assay [14], in assay [15], in [16], in assay [17] and in assay [18] was “inactive” throughout. Also, the Potency in [12] was 23.4 µM (active).

With `Nc1cccc(Cl)c1`, the Potency entry in assay [1], in assay [2], in [3], in assay [4], in [5] and in [6] was “inactive” throughout. The Potency result in [7], in [8], in assay [9], in assay [10], in assay [11] and in assay [12] was “inactive” throughout. For the same compound, the Potency entry in [13], in assay [14], in assay [15], in assay [16], in assay [19] and in [17] was “inactive” each time. Moreover, the Potency result in [18] is “inactive”.

In the case of `CCN(CC)C(=S)S`, the Potency was 27.5 µM (active) and 7.65 µM (active) and 13.7 µM (active) in assay [1]; 29.1 µM (active) and inactive in [6]. Moreover, the Potency entry in [2], in assay [3], in assay [4], in assay [20], in [8] and in [10] was “inactive” each time. Also, the Potency result in assay [11], in assay [13], in assay [14], in assay [15], in [16] and in assay [19] was “inactive” throughout. Besides, the Potency entry in assay [17] and in assay [18] was “inactive” throughout.

For the compound `CCCCCCCC[N+](C)(CCCCCCCC)CCCCCCCC`, the Potency in [1] is 5.44 µM (active) and 6.87 µM (active) and 15.4 µM (active); in [6], 5.75 µM (active) and 6.47 µM (active) and 25.7 µM (active); in assay [12] it was 5.93 µM (active) and inactive and 6.67 µM (active); in assay [18] it was 54.4 µM (active) and inactive and 17.2 µM (active). For the same compound, the Potency entry in assay [2], in assay [3], in assay [4], in [20], in [10] and in assay [11] was “inactive” throughout. In addition, the Potency entry in assay [13], in [16] and in [17] was “inactive” each time.

With `CCCCN(CCCC)SN(C)C(=O)Oc1cccc2c1OC(C)(C)C2`, the Potency entry in [1], in assay [3], in [4], in assay [20], in assay [6] and in assay [10] was “inactive” each time. Also, the Potency entry in assay [11], in assay [13], in assay [15], in assay [16], in [19] and in assay [17] was “inactive” throughout. In addition, in assay [18], the Potency result is “inactive”. Besides, in assay [2], the Potency was 24.7 µM (active) and 54.5 µM (active).

On to `c1cc2c(c(N3CCNCC3)c1)OCCO2`, for which the Potency entry in [1], in assay [2], in assay [3], in assay [4], in assay [5] and in assay [6] was “inactive” in each case. In addition, the Potency entry in assay [7], in assay [8], in assay [9], in assay [12], in [13] and in assay [14] was “inactive” in each case. Further, the Potency result in [15], in assay [17] and in assay [18] was “inactive” throughout. Also, the Potency was 0.729 µM (active) in assay [10], 0.0601 µM (active) in assay [11] and 15 µM (active) in [16].

Regarding `ClC(Cl)(Cl)Br`, the Potency result in [1], in assay [2], in assay [3], in assay [4], in [5] and in assay [6] was “inactive” each time. Also, the Potency entry in assay [7], in assay [8], in assay [9], in assay [10], in assay [11] and in [12] was “inactive” each time. The Potency result in assay [13], in assay [14], in assay [16], in assay [19], in assay [17] and in assay [18] was “inactive” in each case. Moreover, the activity change, negative = inhibition in assay [15] was 0.761% [at 18.9 µM] (inactive).
